Only a selection was taken, and hits are over-represented in it overall.
Pf Dd2 inh: qHTS Primary assay for Inhibitors of Plasmodium falciparum Dd2 growth in vitro. hit rate 4.3% among 120,000. P. falciparum Dd2 growth, SYBR Green, 72 h. Potency, µM (series often up to 28.9 µM), hits mostly inhibitors; active means well fitted inhibition curve with a large enough effect; further: nearly all actives have a fitted effect of over 65% in size
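Infected erythrocytes (Dd2, 0.3% parasitemia, 2.5% hematocrit final) are added to compound in RPMI-1640/Albumax II medium, grown 72 h at 37C in low oxygen, then lysed with saponin/Triton-X containing SYBR Green and read by fluorescence.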
Numbers stand for hits; n = inactive; [ ] = another dose, or the depositor's remark.

SMILES	Pf Dd2 inh
Cc1ccc(C2Cn3nnc(-c4noc(CCc5ccccc5)n4)c3CO2)cc1 (stereo not drawn)	n
CCNC(=O)N1CCCC1c1noc(CCC(=O)NCCC(C)C)n1 (stereo not drawn)	n
Cc1cccc(C)c1NC(=O)CSc1nc2ccccc2c2nc(CCc3c(C)n[nH]c3C)nn12	n
OC(COc1ccccc1-c1ccncc1)CN1CCOCC1 (stereo not drawn)	n
COc1cccc(OCc2nc(C(=O)N3CCC4(CC3)CNC(=O)O4)co2)c1	n
Nc1nc(C2CC(O)C2)cc(N2CCCN(C(=O)c3ccoc3)CC2)n1 (stereo not drawn)	n
CCC(=O)N1CCc2c(C(=O)O)cccc21	n
CC(C)n1cc2cc(C(=O)NCc3cccnc3)sc2c1	n
CCC1CN(C(=O)N2CCC(C(=O)NCCN(CC)CC)CC2)c2cc(C)ccc2O1 (stereo not drawn)	n
O=C(c1ccc(Cn2cccn2)o1)N1CCC2(CC1)c1ccccc1CC2O (stereo not drawn)	n
O=c1c2c(CO)c(-c3ccccc3)nn2ccn1Cc1ccc(Br)cc1	n
CCOc1ccccc1NC(=O)c1c(NCc2sccc2C)sc2c1CCC(C)C2 (stereo not drawn)	5.6µM
CCC1=C(C(=O)OC)C(c2ccccc2)N2C(CC(=O)NCCc3cccs3)=CSC2=N1 (stereo not drawn)	n
COc1ccc(NC(=O)c2nnn(CC(=O)Nc3c(C)cc(C)cc3C)c2N)cc1OC	n
Cc1ccc([S+](=O)([O-])NC[C@@H]2CC[C@H]3C[C@@H]2C3(C)C)cc1	n
Cc1ccc(CNCc2c(C(=O)O)n(Cc3ccccc3C)c3cc(C)ccc23)cc1	3.16µM
CC1(C)[C@H]2CC[C@@H](CN[S+](=O)([O-])c3ccccc3)[C@@H]1C2	11.2µM
Cc1ccc(CNC(=O)CCCN2C(=O)CCn3nc(-c4cccn4C)cc32)cc1	5.01µM
CCC(=O)N1CCC(Cc2ncc(C)n2C2CC2)C1 (stereo not drawn)	n
O=C(O)C1=NOC2CN(Cc3cccc(C(F)(F)F)c3)CC12 (stereo not drawn)	n
CCc1cccc(NC(=O)CN2C(=O)CN=C(c3ccccc3F)c3cc(Cl)ccc32)c1	n
CCOC(=O)c1ccc(Nc2nc(N)c3cc(OC)c(OC)cc3n2)cc1	1.26µM
COc1ccc(-c2cn3c(n2)sc2cc(C(=O)NC4CCCCCC4)ccc23)cc1	n
CNC(=O)c1cc(Nc2nnc(-c3ccc(O)cc3)c3ccccc23)ccc1OC	n
Cc1ncc(CO)c2c1Oc1nc(-c3ccccc3F)nc(SCC(=O)N3CCCCC3)c1C2	n
SMILES	Pf Dd2 inh
O=C(NCCc1ccccn1)c1ccc(OC2CCNCC2)nc1	n
O[C@@H]1C[C@@H](c2nc(Cc3ccccc3)no2)N(Cc2ccc(F)cc2)C1	n
O=C1CCC(C(=O)N2C[C@@H](COCC3CC3)[C@H](c3ccccn3)C2)=NN1	n
Cc1nc(-c2cn(C3CCCN(C(=O)c4ccc5c(c4)OCO5)C3)nn2)no1 (stereo not drawn)	n
Cc1nc2n(c1C(=O)NCC1CC1)CCC(Nc1ccc(F)cc1)C2 (stereo not drawn)	n
CN(Cc1ccc(N2CCCCC2)cc1)C(=O)CCC[C@H]1NC[C@@H]2C[C@H]1CN(Cc1ccccc1)C2	4.5µM
O=C1N[C@@H]2CCN(C(=O)c3cccs3)[C@@H]2C(=O)N1c1ccc(Oc2ccccc2)cc1	n
COc1ccc(Cl)cc1NC(=O)c1c(NCc2sccc2C)sc2c1CCCC2	13µM
COCC(=O)NC[C@H]1O[C@H](Cc2cc(-c3ccc(F)cc3)on2)CC[C@@H]1O	14µM
Cc1ccc2nsnc2c1S(=O)(=O)N[C@@H]1CC[C@@H](N)C1	n
Cc1cccc(C(=O)N2C[C@@H](Oc3ccccc3)C[C@H]2C(=O)NC2CC2)c1	n
CCN(Cc1ccccn1)C(=O)c1csc2nc(-c3cc(C)ccc3C)cn12	n
O=c1oc2ccc(Br)cc2cc1-c1csc(-c2ccccc2)n1	n
Cc1ccc(NC(=O)CC2CCOCC2)cc1C	n
COc1ccc(CNC(=O)N2CCC(c3noc(-c4cccnc4)n3)C2)cc1 (stereo not drawn)	n[5.79 µM]
CCOC(=O)c1[nH]c(C)c(CCC(=O)NCc2cccc(Cl)c2)c1C	n
N#Cc1ccccc1C(=O)N1CCOC(c2ccc(Cl)c(Cl)c2)C1 (stereo not drawn)	n
Cc1ccc(CN2C(=O)C(O)(c3c(C)[nH]c4ccccc34)c3ccccc32)cc1 (stereo not drawn)	n
CN(C)C[C@H]1O[C@H](Cc2cc(-c3cccc(O)c3)on2)CC[C@@H]1O	n
Cc1ccccc1-c1cnc2[nH]cc(CC(=O)NC3CC3)c2c1	n
C=Cc1ccc(Cn2c(=O)n(CC3CCC(C(=O)NC(C)C)CC3)c(=O)c3sccc32)cc1 (stereo not drawn)	11µM
COc1ccc(NC(=O)[C@@H]2C[C@@H](c3ccc(F)cc3)N([S+](=O)([O-])c3ccccc3)C2)cn1	n
CC(C)c1ccc(S(=O)(=O)c2nnn3c2nc(N2CCOCC2)c2ccccc23)cc1	n
CN(C(=O)CN1C(=O)NC2(CCS(=O)(=O)CC2)C1=O)c1ccccc1	n
COc1ccc(/C=C/C(=O)Nc2cccc(F)c2)cc1	n
SMILES	Pf Dd2 inh
CN(Cc1ccccc1)C(=O)C[C@@H]1CCNC[C@@H]1Cc1cc(-c2ccccc2)on1	5.01µM
COc1cc(C2c3c(-c4ccccc4O)n[nH]c3C(=O)N2CCO)ccc1OCc1ccccc1 (stereo not drawn)	11.2µM
COc1ccc(CCNC(=O)c2ccc3c(c2)nc2n3CCC(C)C2)cc1OC (stereo not drawn)	n
CC1CCc2c(sc(NC(=O)CCCOc3ccccc3)c2C(N)=O)C1 (stereo not drawn)	n
CCOC(=O)C1(Cc2cccc(Cl)c2)CCCN(C(=O)c2csc(C(C)=O)c2)C1 (stereo not drawn)	n
Cc1cc(C)cc(NC(=O)c2cc(S(=O)(=O)N3CCCCC3)c[nH]2)c1	n
Cc1cc(C)n(CCC(=O)N2CCCC(c3nnnn3C)C2)n1 (stereo not drawn)	n
CC(C)CCN1CC2(CCCN(C(=O)CCn3cnnc3)C2)CCC1=O (stereo not drawn)	n
CC(C)(C)OC(=O)N1CCC(c2c(C(=O)N3CCN(c4ncccn4)CC3)cnn2-c2ccccc2)CC1	n
Cc1cc(Cl)ccc1S(=O)(=O)N(C)CC1CCOC1 (stereo not drawn)	n
O=C(c1ccc2[nH]ccc2c1)N1CCN(C(=O)c2nnn3c2COC(c2ccccc2)C3)CC1 (stereo not drawn)	n
COc1ccc(Cl)cc1S(=O)(=O)N1CCN(C(=O)c2cc(-c3ccc(Br)cc3)n[nH]2)CC1	10µM
O=C(Cn1nc2c(cc1=O)CCCCC2)NCCc1ccco1	n
Cc1cc(Br)ccc1NC(=O)C1CCN(S(=O)(=O)c2ccc(Br)s2)CC1	n
O=C(NC1C[C@H]2CC[C@@H](C1)N2C(=O)C1CCOCC1)c1ccc(F)cc1 (stereo partly drawn)	n
Cc1ncoc1C(=O)N1CCC(C2CCN(S(C)(=O)=O)CC2)C1 (stereo not drawn)	n
Cc1ncoc1C(=O)N[C@H](c1ccc2c(c1)CCO2)C1CC(O)C1 (stereo partly drawn)	n
c1ccc(-c2nnc3ccc(-c4ccoc4)nn23)nc1	n
O=C(NCc1ccc2c(c1)OCO2)c1ccc2c(c1)N(Cc1c(F)cccc1Cl)C(=O)c1ccccc1S2	7.1µM
CCN1C(=O)CCC2(C(=O)NCc3c(C)n[nH]c3C)CCCC=C12 (stereo not drawn)	n
COc1ccc(F)cc1-c1ccc(CN)cc1	n
CN1[C@@H](CCC(=O)NCc2ccco2)CNC(=O)[C@@H]2[C@H]1CCN2Cc1cccc(OC(F)(F)F)c1	n
COc1cccc(NC(=O)c2cc3c(-c4ccc(Cl)cc4)nn(C)c3s2)c1	3.16µM

Compound activity as filed in PubChem.
